For one test, the target named is Albumin (Bos taurus) (UniProt P02769). Briefly: compounds binding labelled BSA control protein – biochemical, small-molecule microarray, Alexa647 label, 635/667 nm fluorescence, artefact control for SMM control protein annotation, profiling panel (AID 1118).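 Further: score merges 667 nm emission intensity and signal-to-noise per printed compound spot.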 To be noted: BSA-A647 binding, fluorescence 635 nm, higher = more signal.
A short description of test [1]: probe aXIP binding to arrayed compounds – biochemical, NeuroSMM set, 635/667 nm fluorescence, primary screen (AID 1119).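 Further: probe is the protein aXip251-270 applied at 1 µg/mL to compound-printed slides; binding of probe to printed compounds measured as 667 nm fluorescence plus signal to noise.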 The following applies: small-molecule microarray, higher = more signal, called active from +8 up or from −8 down.
Test [2] is described as follows: probe aNOTCH3 binding on compound microarray – biochemical, small-molecule microarray, 635/667 nm fluorescence, primary screen (AID 1120).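 Further: probe is a biotin-tagged antibody raised against NOTCH3 rather than NOTCH3 protein; score merges spot fluorescence near 667 nm with spot signal to noise.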 The following applies: higher = more signal.
Test [3] in a line: probe aNOTCH2 binding on compound microarray – biochemical, small-molecule microarray, 635/667 nm fluorescence, primary screen (AID 1121).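 Further: score merges feature fluorescence read at 667 nm with its signal to noise.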 The following applies: higher = more signal.
Test [4] concerns the target Carbonic anhydrase 2 (Homo sapiens) (UniProt P00918). Briefly: compounds binding carbonic anhydrase 2 – biochemical, small-molecule microarray, Alexa647-labelled CAII, profiling panel (AID 1122). The following applies: CAII-A647 binding fluorescence, higher = more signal.
A short description of test [5]: COS7 lysate on small-molecule microarray, probe aHis, 635 nm (AID 1123).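 Further: z-score combines 667nm fluorescence intensity with signal-to-noise per printed compound spot.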 The following applies: COS7 cell lysate, fluorescence, higher = more signal.
The nature of test [6]: probe aLAP1 signal on lysate-treated microarray – cell lysate, small-molecule microarray, COS7 lysate, primary screen (AID 1124).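 Further: lysate comes from COS7 cells expressing LAP1 and is applied at 0.3 µg/mL; score merges spot fluorescence near 667 nm with signal-to-noise over triplicate slides.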 The following applies: probe aLAP1, fluorescence, higher = more signal.
The subject of the next test is Sam68 (KHDRBS1). Briefly: compounds binding KHDRBS1 protein – biochemical, small-molecule microarray, 635 nm fluorescence, primary screen (AID 1125).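 Further: score merges 667 nm channel intensity with signal to noise over triplicate slides.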 The following applies: higher = more signal.
Test [7] concerns Chordin-like protein 2 (CHRDL2). The experiment in a line: compounds binding chordin-like 2 – biochemical, small-molecule microarray, 635 nm fluorescence, primary screen (AID 1126).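 Further: printed compound slides probed with Chrdl2 protein at 4 µg/mL for 1 h at 4 C; score merges 667 nm emission intensity with signal to noise over three replicate slides.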 The following applies: fluorescence 635 nm, higher = more signal.
In test [8] the target is Concanavalin-A (Canavalia ensiformis) (UniProt P02866). The experiment in a line: compounds binding concanavalin A lectin – biochemical, small-molecule microarray, Alexa647 label, 635 nm, artefact control for SMM control protein annotation, primary screen (AID 1127).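 Further: z combines 667 nm emission intensity with signal-to-noise across three replicate slides.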 To be noted: ConA-A647 binding fluorescence, higher = more signal.
Test [9] in a line: compounds binding Alexa647 anti-His antibody – biochemical, small-molecule microarray, 635 nm fluorescence, artefact control for SMM control protein annotation, primary screen (AID 1128).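 Further: score merges feature fluorescence with signal-to-noise for each printed compound spot.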 The following applies: higher = more signal.
Test [10] has as its system Human papillomavirus type 1a E7 protein (residues 1-88). Briefly: HPV1a E7 small-molecule binders, primary screen, biochemical, small-molecule microarray, residues 1-88, 635 nm (AID 1129). To be noted: small-molecule microarray binding, fluorescence 635 nm; higher = more signal.
Test [11] deals with Focal adhesion kinase 1 (Homo sapiens) (UniProt Q05397). Briefly: PTK2 protein binding on printed compound slides – biochemical, small-molecule microarray, 635/667 nm fluorescence, BSA, DTT, primary screen (AID 1130).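 Further: composite of spot emission at 667 nm and signal to noise over triplicate slides.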 To be noted: 635 nm fluorescence, higher = more signal.
Test [12] deals with Fibrinogen (Alexa647-labelled). The experiment in a line: Alexa647-fibrinogen binding to printed small molecules – biochemical, small-molecule microarray, 635/667 nm fluorescence, artefact control for SMM control-protein annotation, profiling panel (AID 1131).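 Further: z-score merges 667 nm fluorescence with per-spot signal-to-noise over triplicate slides.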 To be noted: fibrinogen-A647 binding fluorescence, higher = more signal.
Test [13] concerns the target Follistatin (Homo sapiens) (UniProt P19883). Briefly: FST protein binding to printed compounds – biochemical, small-molecule microarray, 635/667 nm fluorescence, primary screen (AID 1132). The following applies: 635 nm fluorescence, higher = more signal.
In test [14] the target is Fibroblast growth factor 2 (Homo sapiens) (UniProt P09038). Briefly: basic fibroblast growth factor binding to printed compounds – biochemical, small-molecule microarray, 635/667 nm fluorescence, primary screen (AID 1133). To be noted: FGF2, fluorescence 635/667, higher = more signal.
Test [15] in a line: JC-1 mitochondrial potential readout, lung cancer cells – cell-based, A549, JC-1 fluorescence, basal, 24 h, 100 nL, profiling panel (AID 1138).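 Further: A549 lung adenocarcinoma cells under basal conditions with no added stimulus; test concentration not given here.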 To be noted: higher = more signal.
Another test relates to Lefty1. The experiment in a line: Lefty1 protein binding to printed compounds – biochemical, small-molecule microarray, 635/667 nm fluorescence, primary screen (AID 1139). To be noted: fluorescence 635/667, higher = more signal.
The subject of test [16] is wheat germ agglutinin (Triticum aestivum), Alexa647-labelled. Briefly: Alexa647-WGA lectin binding to printed small molecules – biochemical, small-molecule microarray, 635/667 nm fluorescence, artefact control for SMM control-protein annotation, profiling panel (AID 1140).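 Further: score merges 667 nm feature emission with signal to noise over triplicate slides.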 To be noted: WGA-A647 binding, 635 nm fluorescence, higher = more signal.
For test [17], the target named is Luciferin 4-monooxygenase (Photinus pyralis) (UniProt P08659). Briefly: inhibition of purified Photinus pyralis luciferase – biochemical, luminescence, purified enzyme, 2006 set, primary screen (AID 1141).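 Further: cell-free assay with purified firefly luciferase at 100 ng per well in PBS; test concentration not given here.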 To be noted: purified firefly luciferase, SteadyGlo luminescence, 30 min; higher = more signal, called active from +8 up or from −8 down.

Molecules are shown by their SMILES. Activity calls are given as the source filed them.

The values below come from PubChem BioAssay.

Sequence of Concanavalin-A (Canavalia ensiformis) (P02866 whole entry, looked up): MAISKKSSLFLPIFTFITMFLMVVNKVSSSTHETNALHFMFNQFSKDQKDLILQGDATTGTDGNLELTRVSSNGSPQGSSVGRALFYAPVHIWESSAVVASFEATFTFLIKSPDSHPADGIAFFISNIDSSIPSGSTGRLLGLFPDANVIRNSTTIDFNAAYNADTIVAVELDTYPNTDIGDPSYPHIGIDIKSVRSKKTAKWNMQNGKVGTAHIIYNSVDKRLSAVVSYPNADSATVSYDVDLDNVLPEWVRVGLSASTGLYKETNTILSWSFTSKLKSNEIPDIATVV
Sequence of Luciferin 4-monooxygenase (Photinus pyralis) (P08659 whole entry, looked up): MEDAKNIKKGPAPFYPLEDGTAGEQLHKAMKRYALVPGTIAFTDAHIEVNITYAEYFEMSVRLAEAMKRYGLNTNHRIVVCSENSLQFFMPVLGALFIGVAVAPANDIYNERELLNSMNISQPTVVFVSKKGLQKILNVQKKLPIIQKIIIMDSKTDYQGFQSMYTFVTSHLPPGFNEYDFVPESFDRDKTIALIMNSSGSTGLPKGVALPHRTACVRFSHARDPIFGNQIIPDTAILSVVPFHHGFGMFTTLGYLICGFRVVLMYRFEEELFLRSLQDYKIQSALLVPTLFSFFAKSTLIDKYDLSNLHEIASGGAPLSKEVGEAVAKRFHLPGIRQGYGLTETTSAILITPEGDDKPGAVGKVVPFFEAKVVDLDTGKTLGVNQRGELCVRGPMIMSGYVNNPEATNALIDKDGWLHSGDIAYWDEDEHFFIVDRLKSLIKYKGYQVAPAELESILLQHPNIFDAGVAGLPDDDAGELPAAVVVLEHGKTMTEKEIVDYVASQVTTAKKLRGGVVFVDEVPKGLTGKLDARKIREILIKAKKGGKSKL
Sequence of Albumin (Bos taurus) (P02769 whole entry, looked up): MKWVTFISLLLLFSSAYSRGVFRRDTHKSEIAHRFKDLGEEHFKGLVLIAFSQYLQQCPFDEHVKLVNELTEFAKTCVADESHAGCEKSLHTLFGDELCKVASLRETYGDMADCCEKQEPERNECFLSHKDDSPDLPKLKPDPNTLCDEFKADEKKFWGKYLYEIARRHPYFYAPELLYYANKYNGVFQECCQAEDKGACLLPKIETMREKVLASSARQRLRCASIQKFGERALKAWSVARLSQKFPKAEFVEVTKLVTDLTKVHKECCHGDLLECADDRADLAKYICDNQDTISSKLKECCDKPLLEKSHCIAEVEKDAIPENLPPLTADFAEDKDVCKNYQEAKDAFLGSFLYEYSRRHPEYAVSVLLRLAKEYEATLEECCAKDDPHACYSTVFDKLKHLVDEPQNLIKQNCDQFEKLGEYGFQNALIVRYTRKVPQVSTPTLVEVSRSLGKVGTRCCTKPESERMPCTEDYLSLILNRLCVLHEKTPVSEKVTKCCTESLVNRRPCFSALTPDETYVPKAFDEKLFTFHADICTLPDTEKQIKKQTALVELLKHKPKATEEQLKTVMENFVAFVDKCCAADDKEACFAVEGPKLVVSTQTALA
Sequence of Fibroblast growth factor 2 (Homo sapiens) (P09038 whole entry, looked up): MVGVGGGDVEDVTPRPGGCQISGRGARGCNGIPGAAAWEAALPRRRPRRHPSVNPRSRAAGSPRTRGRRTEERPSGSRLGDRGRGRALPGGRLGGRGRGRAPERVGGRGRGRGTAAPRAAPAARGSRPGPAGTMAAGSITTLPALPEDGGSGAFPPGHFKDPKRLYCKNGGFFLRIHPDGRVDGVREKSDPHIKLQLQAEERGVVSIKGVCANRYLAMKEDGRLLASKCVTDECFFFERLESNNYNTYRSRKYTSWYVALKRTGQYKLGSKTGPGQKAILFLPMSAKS
Sequence of Focal adhesion kinase 1 (Homo sapiens) (Q05397 whole entry, looked up): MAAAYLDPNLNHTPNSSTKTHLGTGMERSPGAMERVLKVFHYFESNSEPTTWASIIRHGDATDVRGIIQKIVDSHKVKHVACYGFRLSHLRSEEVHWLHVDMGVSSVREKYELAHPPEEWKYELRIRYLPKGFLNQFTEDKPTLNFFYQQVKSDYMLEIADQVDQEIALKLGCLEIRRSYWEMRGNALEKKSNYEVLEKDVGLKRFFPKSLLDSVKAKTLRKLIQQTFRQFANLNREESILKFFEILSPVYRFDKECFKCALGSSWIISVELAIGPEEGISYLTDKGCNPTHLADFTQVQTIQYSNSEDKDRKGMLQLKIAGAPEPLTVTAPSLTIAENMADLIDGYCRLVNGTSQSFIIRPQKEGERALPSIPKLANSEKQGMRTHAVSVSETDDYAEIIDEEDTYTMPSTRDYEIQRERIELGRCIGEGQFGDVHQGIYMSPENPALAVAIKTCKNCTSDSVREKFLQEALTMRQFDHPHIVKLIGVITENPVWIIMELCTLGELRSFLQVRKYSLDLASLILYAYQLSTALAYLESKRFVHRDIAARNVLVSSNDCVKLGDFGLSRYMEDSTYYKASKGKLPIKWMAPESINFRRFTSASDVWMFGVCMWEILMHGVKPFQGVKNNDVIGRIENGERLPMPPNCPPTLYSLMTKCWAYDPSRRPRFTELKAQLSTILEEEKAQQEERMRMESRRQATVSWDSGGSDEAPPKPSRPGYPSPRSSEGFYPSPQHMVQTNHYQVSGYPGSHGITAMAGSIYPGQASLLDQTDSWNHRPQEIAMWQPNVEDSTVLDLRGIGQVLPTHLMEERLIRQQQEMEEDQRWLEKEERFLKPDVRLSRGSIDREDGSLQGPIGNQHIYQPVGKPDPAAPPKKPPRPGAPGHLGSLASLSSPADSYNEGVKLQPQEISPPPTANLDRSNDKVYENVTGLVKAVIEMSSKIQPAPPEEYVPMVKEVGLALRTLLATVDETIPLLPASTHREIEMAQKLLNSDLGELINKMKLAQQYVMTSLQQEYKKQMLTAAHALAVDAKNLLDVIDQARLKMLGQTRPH
Sequence of Follistatin (Homo sapiens) (P19883 whole entry, looked up): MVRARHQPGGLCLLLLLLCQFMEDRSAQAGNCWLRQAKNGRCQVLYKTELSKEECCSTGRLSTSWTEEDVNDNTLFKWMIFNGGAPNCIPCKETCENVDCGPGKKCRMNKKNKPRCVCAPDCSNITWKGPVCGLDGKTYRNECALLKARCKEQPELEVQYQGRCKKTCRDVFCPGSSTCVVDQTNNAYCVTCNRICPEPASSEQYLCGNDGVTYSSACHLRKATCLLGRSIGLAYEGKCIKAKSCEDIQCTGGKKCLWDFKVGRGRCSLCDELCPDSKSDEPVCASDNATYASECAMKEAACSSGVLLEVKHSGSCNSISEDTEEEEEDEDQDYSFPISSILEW

Consider `CC(C)C(CO)N1C(=O)[C@@H]2C3C(=O)OCCC/C=C\[C@H]3OC23C=CCN(CCN2CCOCC2)C(=O)[C@@H]13` (stereo not given in full), for which the composite z-score was 0.692 in the test with Albumin (Bos taurus); -0.21 in test [2]; -0.0928 in test [3]; 0.463 in test [4]; -0.301 in [5]; 0.395 in test [6]. Besides, the composite z-score is -0.362 in the test on Sam68 (KHDRBS1); -0.254 in test [7]; -0.724 in [8]; -0.92 in test [9]; -1.54 in [10]; -0.0582 in [11]. The composite z-score in test [12] is -0.0904; in test [13], 0.113; in test [14] it was 0.164; with Lefty1, 0.579; in [16] it was -1.24. For the same molecule, the composite Z-score in test [1] was -0.298 (inactive). In addition, the z-score in test [15] was -0.835; in [17] it was -0.519 (inactive).

`CC(=O)NCCCC[C@@H]1NC(=O)[C@H]2C[C@@H](C(=O)NCCCCCCNC(=O)CS)[C@@H](c3ccc(O)cc3)N2C1=O`: the composite z-score is -1.4 with Albumin (Bos taurus); -0.216 in test [2]; -0.185 in test [3]; 0.727 in [4]; 2.68 in [5]; 0.0073 in [6]. Further, the composite z-score was 0.0719 in the test with Sam68 (KHDRBS1); -0.205 in test [7]; -0.366 in test [8]; 2.48 in test [9]; 0.432 in test [10]; 0.458 in test [11]. Moreover, the composite z-score is -0.397 in test [12]; -0.409 in test [13]; 0.141 in [14]; -0.712 in the test with Lefty1; 0.485 in test [16]. Besides, the composite Z-score in test [1] is 0.239 (inactive). Besides, the z-score in test [15] is -1.08; in test [17], -0.644 (inactive).

Take `C=CC1(C(=O)OC)CC=C(C(=O)OC)CC1` (stereo not given): the composite z-score with Albumin (Bos taurus) was 0.714; in [2], -0.0077; in test [3] it was -0.0661; in test [4], 0.613; in test [5], 0.732; in [6] it was 0.872. In addition, the composite z-score is 0.82 with Sam68 (KHDRBS1); 0.556 in [7]; 0.339 in [8]; 0.731 in [9]; 0.901 in test [10]; 0.286 in test [11]. For the same molecule, the composite z-score worked out at 0.862 in test [12]; 0.65 in [13]; 0.653 in [14]; 0.308 with Lefty1; 0.184 in test [16]. For the same molecule, the composite Z-score in test [1] is 0.257 (inactive). Moreover, the z-score is 0.263 in test [15] and 0.723 (inactive) in test [17].

Take `COC(=O)C[C@H]1O[C@]2(C(=O)N(C)c3ccccc32)[C@@H](C)[C@@H]1[Si](C)(C)F`: the composite z-score in the test with Albumin (Bos taurus) is -0.255; in test [2], -0.0584; in [3], -0.161; in test [4], 0.224; in test [5], 0.597; in [6] it was -0.0413. Further, the composite z-score with Sam68 (KHDRBS1) is 1.09; in test [7] it was 0.592; in test [8], 0.596; in test [9] it was 0.0783; in test [10], 0.608; in [11] it was 0.26. In addition, the composite z-score is 0.209 in test [12]; 1.18 in test [13]; 2.03 in test [14]; 1.33 in the test with Lefty1; -0.0572 in test [16]. The composite Z-score in [1] was 0.448 (inactive). For the same molecule, the results for the z-score in test [15] and in test [17] were 0.435 and -1.82 (inactive), respectively.

`CC(C)OC(=O)C=C1C[C@@H](c2ccccn2)O[C@@H](c2ccccn2)O1`: the composite z-score with Albumin (Bos taurus) was -0.47; in test [2], 0.0942; in test [3], -0.12; in test [4], 0.775; in test [5] it was 0.407; in [6] it was 1.32. In addition, the composite z-score with Sam68 (KHDRBS1) was 0.216; in test [7], 1.49; in test [8], -0.333; in test [9] it was 0.772; in test [10], -0.0007; in test [11] it was -0.19. Also, the composite z-score in test [12] was 0.0108; in test [13], 1.34; in test [14], 0.935; with Lefty1 it was 1.53; in [16], 0.372. In [1], the composite Z-score is 0.92 (inactive). Further, the z-score was 0.0752 in [15] and 0.633 (inactive) in [17].

As to `O=C(NCCO)C1=C[C@H](Oc2ccccc2I)[C@@H](O)[C@H](N(Cc2ccco2)C(=O)Cc2ccccc2)C1`, the composite z-score is -0.884 with Albumin (Bos taurus); -0.0014 in [2]; -0.0956 in test [3]; -0.17 in test [4]; -0.604 in test [5]; -0.0107 in test [6]. Further, the composite z-score is -0.24 in the test with Sam68 (KHDRBS1); 0.607 in test [7]; -0.981 in test [8]; -0.169 in test [9]; 0.234 in [10]; -0.27 in test [11]. The composite z-score is -0.175 in test [12]; 0.863 in test [13]; 0.58 in test [14]; 0.624 in the test on Lefty1; -0.109 in [16]. For the same molecule, in test [1], the composite Z-score is 0.524 (inactive). The z-score is -1.18 in test [15] and 0.341 (inactive) in [17].
